Screens from PubChem BioAssay.
Sampled rows, rich in hits. Any-hit rate of the full collection: about 4.1%.
hgDAF12 agonist: agonists of H. glycines DAF-12 nuclear receptor; HEK293 GAL4-hgDAF12 UAS-luciferase reporter, agonist luminescence; normalized to butyrate control; activation, % at 6.8 µM; 1.8% of 370,000 active; AID 687014;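 active means activation above a cutoff set at the mean of all screened compounds plus 3 SD, cut at about 10% in these data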;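 further: 0% = DMSO wells and 100% = sodium butyrate wells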
DAX1 inh-1: NR0B1 (DAX1) inhibition; P51843; HEK293 Gal4-DAX1 luciferase reporter, luminescence; inhibition, % at 6.75 µM; 0.99% of 340,000 active; AID 504766;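 active means inhibition above the mean over all tested compounds plus 3 SD, cut at about 4.2% in these data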;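 further: 0% = DAX1-transfected cells with DMSO and 100% = empty-vector control cells with DMSO; inhibition shows as a rise in luminescence from relieved DAX1 repression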
Target sequence (P51843 207-470 limits assumed): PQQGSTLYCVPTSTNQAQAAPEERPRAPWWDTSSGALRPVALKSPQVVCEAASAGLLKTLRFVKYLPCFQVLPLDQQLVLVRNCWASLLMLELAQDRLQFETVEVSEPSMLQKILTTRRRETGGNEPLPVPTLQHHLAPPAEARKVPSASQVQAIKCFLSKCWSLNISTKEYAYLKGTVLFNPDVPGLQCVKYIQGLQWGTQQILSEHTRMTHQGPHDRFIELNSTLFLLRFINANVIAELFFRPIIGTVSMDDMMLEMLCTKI
ssDAF-12 act: activates DAF-12 receptor from parasite S. stercoralis; activation, % at 6.8 µM; HEK293 ssDAF-12/GRIP1 lit1-tk-luc reporter, luminescence; % of 3 µM dafachronic acid response; AID 652126; 1% of 370,000 active;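 active means activation above the mean over all tested compounds plus 3 SD, cut at about 0.9% in these data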;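 further: 0% = DMSO-only wells and 100% = 3 µM delta7-dafachronic acid wells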
hcDAF12 agonist: activators of H. contortus DAF-12 nuclear receptor; AID 652067; HEK293 hcDAF-12 lit1-tk-luc reporter, luminescence; 0% DMSO, 100% Δ7-dafachronic acid; activation, % at 6.8 µM; 1.4% of 370,000 active;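 active means activation above the mean of all tested compounds plus 3 SD, cut at about 5.5% in these data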;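 further: 100% = response to 3 µM Δ7-dafachronic acid high control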
DAX1 inh-2: blocks DAX1 repression of SF-1 activated StAR promoter; 1.1% of 370,000 active; inhibition, % at 6.8 µM; AID 652010; HEK293T StAR-luciferase reporter, SF-1/DAX-1 repression relief;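 active means inhibition above the mean over all tested compounds plus 3 SD, cut at about 3.6% in these data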;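 further: 0% = DAX-1 cells with DMSO and 100% = cells lacking DAX-1 with DMSO; higher inhibition means more luminescence from relief of DAX-1 repression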
* marks the source's active call; other numbers are inactive results; ! = not active in a repeat.

Screening CCOc1ccc(NC(=S)NCCCc2ccccc2)cc1 returned hgDAF12 agonist 2, DAX1 inh-1 0, ssDAF-12 act -1, hcDAF12 agonist 0 and DAX1 inh-2 0.
CSc1nc(Cl)c(Cc2ccc(OCC(C)C)cc2)c(N2CCOCC2)n1 was read as hgDAF12 agonist 0, DAX1 inh-1 -2, ssDAF-12 act -1, hcDAF12 agonist 5.9* and DAX1 inh-2 -1.
Cc1ccccc1Cn1nc(C)c(NC(=O)c2ccccc2)c1C was read as hgDAF12 agonist 13*, DAX1 inh-1 -1, ssDAF-12 act -1, hcDAF12 agonist -1 and DAX1 inh-2 -1.
`CC(=O)N/C(N)=N/c1nc2cc([N+](=O)[O-])ccc2o1` gave hgDAF12 agonist 5, DAX1 inh-1 4, ssDAF-12 act -1, hcDAF12 agonist 1 and DAX1 inh-2 0.
`CN(CCc1ccccn1)C(=O)c1ccc(Sc2ccccc2Cl)c([N+](=O)[O-])c1` gave hgDAF12 agonist -1, ssDAF-12 act -1, hcDAF12 agonist -4 and DAX1 inh-2 -1.
`O=C1C2CC=C(Cl)CC2C(=O)N1CCc1c[nH]c2ccccc12` (centres undefined) gave hgDAF12 agonist 3, DAX1 inh-1 2, ssDAF-12 act 1.2*, hcDAF12 agonist 4 and DAX1 inh-2 1.
For CC(=O)OCC(=O)c1c[nH]c2ccccc12 the results were hgDAF12 agonist 2, DAX1 inh-1 2, ssDAF-12 act 1.1*, hcDAF12 agonist 5 and DAX1 inh-2 0.
`CCCCNc1cccc2c1S(=O)(=O)N[C@H](Cc1ccccc1)CO2` gave hgDAF12 agonist -2, ssDAF-12 act -1, hcDAF12 agonist -1 and DAX1 inh-2 -1.
Screening CCOc1ccccc1C(=O)Nc1ccc(S(=O)(=O)Nc2nccc(C)n2)cc1 returned hgDAF12 agonist -2, DAX1 inh-1 0, ssDAF-12 act 0, hcDAF12 agonist 6.2* and DAX1 inh-2 0.
`CC1NC(=O)c2cc3ccccc3cc2-n2c1nc1ccccc1c2=O` (centres undefined) gave hgDAF12 agonist 2, DAX1 inh-1 0, ssDAF-12 act 0, hcDAF12 agonist 3 and DAX1 inh-2 1.
O=C(N/N=C/c1c(Cl)cccc1Cl)c1cccc(F)c1 was read as DAX1 inh-1 0.
`O=C(Cc1ccccc1)N1O[C@H]2C=C[C@@H]1C2` gave hgDAF12 agonist 1, ssDAF-12 act -1, hcDAF12 agonist 0 and DAX1 inh-2 1.
C=C(C)c1ccccc1 was read as hgDAF12 agonist 2, DAX1 inh-1 0, ssDAF-12 act -1, hcDAF12 agonist 0 and DAX1 inh-2 0.
`CC(=O)c1ccc(NC(=O)CN2C(=O)/C(=C/C=C/c3ccccc3)SC2=S)cc1` gave hgDAF12 agonist 3, DAX1 inh-1 -1, ssDAF-12 act 0, hcDAF12 agonist 6.5* and DAX1 inh-2 0.
Screening CN(C(=O)c1ccco1)c1nnc(-c2ccc(F)cc2)s1 returned hgDAF12 agonist 9, DAX1 inh-1 1, ssDAF-12 act 0, hcDAF12 agonist 5 and DAX1 inh-2 1.
For CCN(CC)CCC(=O)NN the results were hgDAF12 agonist -1, DAX1 inh-1 2, ssDAF-12 act -2, hcDAF12 agonist -1 and DAX1 inh-2 0.
For Cc1cccc(NC(=S)N/C(=N/S(=O)(=O)c2ccccc2)c2ccccc2)c1 the results were hgDAF12 agonist 12*!, DAX1 inh-1 1, ssDAF-12 act 1, hcDAF12 agonist -1 and DAX1 inh-2 1.
CCOC(=O)c1ccc(-n2c(C)nc3ccc(Br)cc3c2=O)cc1 was read as hgDAF12 agonist 1, DAX1 inh-1 2, ssDAF-12 act 2.7*, hcDAF12 agonist 2 and DAX1 inh-2 0.
CCCCc1c(-c2ccccc2OC)ncn1C(C)c1ccc(Cl)cc1 (centres undefined) was read as hgDAF12 agonist 2, ssDAF-12 act -1, hcDAF12 agonist 0 and DAX1 inh-2 0.
`O=C(CCC(=O)NNc1nc2ccccc2c2nc(-c3ccccc3)nn12)NCCCN1CCOCC1` gave hgDAF12 agonist 5, DAX1 inh-1 0, ssDAF-12 act 0, hcDAF12 agonist 5.6* and DAX1 inh-2 0.
Clc1cccc(Cc2c(C3CCCCC3)nc3c4ccccc4ccn23)c1 was read as hgDAF12 agonist 7, ssDAF-12 act 1, hcDAF12 agonist 6.3* and DAX1 inh-2 3.8*.
CN(CC(=O)Nc1ccccc1C(=O)NC1CC1)Cc1ccc(N(C)C)cc1 was read as hgDAF12 agonist -1, DAX1 inh-1 0, ssDAF-12 act -1, hcDAF12 agonist -2 and DAX1 inh-2 -2.
Screening CCCCS/C(N)=N/N=C/c1cc(C)ccc1O returned hgDAF12 agonist 6, DAX1 inh-1 1, ssDAF-12 act 0, hcDAF12 agonist 0 and DAX1 inh-2 0.
Screening O=C(O)/C=C/c1cccc2c1OCCO2 returned hgDAF12 agonist 0, DAX1 inh-1 7.2*, ssDAF-12 act -2, hcDAF12 agonist -2 and DAX1 inh-2 0.
Screening CCN(CC)C(=O)c1oc(=O)c2ccccc2c1-c1ccc(C)cc1 returned hgDAF12 agonist 0, ssDAF-12 act -1, hcDAF12 agonist -3 and DAX1 inh-2 -1.
Screening CCCCNC(=O)c1ccc2nc(CC)c(N(CC)CCN(C)C)n2c1 returned hgDAF12 agonist 2, ssDAF-12 act 0.9*, hcDAF12 agonist 0 and DAX1 inh-2 1.
`CC(=O)c1coc2c1cc(O)c1ccccc12` gave hgDAF12 agonist 2, DAX1 inh-1 -1, ssDAF-12 act -1, hcDAF12 agonist -2 and DAX1 inh-2 0.
`c1ccc(-c2nnc3n2N=C(c2ccc4ccccc4c2)CS3)nc1` gave hgDAF12 agonist -3, ssDAF-12 act -2, hcDAF12 agonist -3 and DAX1 inh-2 -2.
Screening COc1ccc(NC(=O)CSCC(=O)N2CCN(C(=O)c3ccco3)CC2)cc1 returned hgDAF12 agonist 0, DAX1 inh-1 -1, ssDAF-12 act 0, hcDAF12 agonist 0 and DAX1 inh-2 0.
Clc1ccccc1OCCCn1ccnc1 was read as hgDAF12 agonist 0, DAX1 inh-1 3, ssDAF-12 act 1.4*, hcDAF12 agonist -2 and DAX1 inh-2 0.
